The values below come from PubChem BioAssay AID602193 (The Scripps Research Institute Molecular Screening Center, 2012).

Screen size: about 1,600 compounds; about 410 (26%) were called active. The list is a sample of the results. Values without a mark were called inactive.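 How the source made its calls: active means mean inhibition over triplicates above the low-control well mean plus 3 SD, set per campaign (cut at about 13% in these data); inactive means the rest.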

For orientation: inhibition means the change of the read-out against control, counted positive when it falls.

A short description of this assay: nonselective cAMP signaling inhibitors, parental cells, counter-screen for MC4R biased antagonist project, cell-based, TR-FRET, U2OS, forskolin, triplicate (AID 602193).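 Further: signal is single emission at 671 nm which falls as cellular cAMP rises; 0% = forskolin-stimulated wells and 100% = buffer without forskolin.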 To be noted: LANCE TR-FRET, at 6.5 µM, hits give high values. A general note: A counterscreen serves to expose hits that act by an unwanted route or on another target.
On to `O=C(COC(=O)Cn1cnc2ccccc2c1=O)NCC12CC3CC(CC(C3)C1)C2`, for which the inhibition was 19% (active).
Then `CCOC(=O)c1c(NC(=O)CCl)sc(C(=O)N(CC)CC)c1C`, with 17.7% (active); and `COc1ccc(Oc2c(Cl)cnn(-c3ccccc3)c2=O)cc1`, with 38.1% (active); and `O=C(c1ccc2c(c1)N(Cc1ccc(F)cc1)C(=O)c1ccccc1S2(=O)=O)N1CCN(c2ccccn2)CC1`, with 1.79%.
Consider `O=S(=O)(NCc1ccco1)c1cnc(Cl)c(Cl)c1`, for which the inhibition was 21.1% (active).
`CCCC(C(=O)n1nc(C)cc1C)C(NS(=O)(=O)c1ccc(C)cc1)c1ccccc1` (configuration not stated): the inhibition is 3.42%.
Next, `COc1ccc(Cl)cc1-c1cc(C(=O)Nc2cc(OC)c(OC)c(OC)c2)[nH]n1`: -12.1%; `CCOc1ccc(Nc2nc(Cl)nc(N3CCN(c4ccc(OC)cc4)CC3)n2)cc1`: 11.2%; `Cc1ccc(CSc2nnc(-c3cnccn3)n2C)cc1`: -1.1%.
Then `Cc1ccc(NC(=O)c2c(NC(=O)CCC(=O)O)sc3c2CCCCC3)cc1`, with 3.65%; and `CC(=O)Nc1ccc(Sc2ccccc2C(=O)N2CCCC2)cn1`, with -1.96%; and `CC(C)(C)OC(=O)N1CCC(NC(=O)c2[nH]cnc2C(=O)N[C@@H](Cc2ccccc2)C(=O)OCc2ccccc2)CC1`, with 16.5% (active).
Consider `C=Cn1c(C(=O)O)ccc1-c1ccc(OC)cc1`, for which the inhibition is -3.83%.
Next, `Cc1ccc(S(=O)(=O)N(C)CC(=O)OCC(=O)N2CC(=O)Nc3ccccc32)cc1`: 17.6% (active); `O=C(NC1=CC(=O)c2ccccc2C1=O)c1ccccc1`: -5.71%; `CCOC(=O)c1cc(C)nc(S(C)(=O)=O)c1C#N`: 9.09%.
Next, `Cc1nnc(N/N=C/C2CC=CCC2)[nH]c1=O` (configuration not stated): -2.01%; `O=C(Cn1nnc2ccccc2c1=O)Nc1cc(C(F)(F)F)ccc1N1CCOCC1`: -0.34%; `CC(C)Oc1c(Br)cc(Br)cc1/C=N/NC(N)=S`: 19.3% (active).
Then `O=C(CSc1nc2ccc(Nc3nc(N4CCOCC4)nc(N4CCOCC4)n3)cc2s1)NCc1ccco1`, with -2.96%.
Consider `Cc1c(Cl)cccc1NC(=O)[C@@]1(CC(=O)O)CC(/C=C/c2ccccc2)=NO1`, for which the inhibition was 0.29%.
As for `CSc1nnc(NC(=O)c2nc(S(=O)(=O)Cc3ccc(C)cc3)ncc2Cl)s1`, the inhibition was 26.5% (active).
In the case of `COc1cccc(OC)c1C(=O)Nc1c(C(=O)N2CCN(c3ccccn3)CC2)oc2ccccc12`, the inhibition is -1.8%.
Regarding `C#Cc1cc(N2CCN(C(=O)c3ccoc3)CC2)n2nc(-c3cccc(Cl)c3)cc2n1`, the inhibition was 6.98%.
Consider `Cc1ccc(C)c(S(=O)(=O)N2CCN(CC(=O)Nc3ccc([N+](=O)[O-])cc3)CC2)c1`, for which the inhibition was -1.3%.
Regarding `O=C(Nc1ccccc1Cl)/C(Cl)=C(\Cl)S(=O)c1ccccc1` (configuration not stated), the inhibition was -0.54%.
Then `Cc1ccc(S(=O)(=O)N(C)CC(=O)OCC(=O)Nc2ccccc2)cc1`, with 14.4% (active); and `Cc1c(CCC(=O)O)c(=O)oc2cc(OCc3ccc(Br)cc3)ccc12`, with 2.85%.
For `CC1(C)Cc2ccccc2-c2[nH]c(=S)[nH]c(=O)c21`, the inhibition is 22.1% (active).
Take `COc1ccccc1N(CC(=O)N/N=C(\C)c1ccccc1O)S(=O)(=O)c1ccc(C)cc1`: the inhibition is 5.78%.
Consider `CCN(CC(=O)NCCCN1CCOCC1)S(=O)(=O)c1cc(Cl)ccc1Cl`, for which the inhibition is -1.05%.
Consider `CN(CC(=O)NCCc1ccccn1)S(=O)(=O)c1ccc(Cl)cc1`, for which the inhibition is -1.11%.
Then `COc1ccc(CCNC(=O)c2cnc(Cl)c(Cl)c2)cc1`, with 13.7% (active); and `O=C(Nc1ccc(F)c([N+](=O)[O-])c1)C1CC(=O)N(Cc2ccccc2)C1` (configuration not stated), with 8.59%; and `O=C(OCC(=O)N1CCCCCC1)c1cnc(Cl)c(Cl)c1`, with 21.2% (active).
On to `CC(=O)N1CCN(S(=O)(=O)c2c(F)cc(F)c(Cl)c2F)CC1`, for which the inhibition was 15.9% (active).
Take `Cc1ccc(NC(=O)COC(=O)CNC(=O)c2ccc(Cl)cc2Cl)cc1S(=O)(=O)N1CCOCC1`: the inhibition was 7.9%.
On to `N#Cc1c(-c2cccs2)nc(SCC(=O)c2ccc(Br)cc2)[nH]c1=O`, for which the inhibition is 12.9%.
Next, `COCCCNC(=O)/C(C#N)=C/c1c(N2CCCCCC2)nc2ccccn2c1=O`: 9.32%; `COc1ccc(/C=N/OCC(=O)N(Cc2ccccc2)c2ccccc2C(=O)O)cc1`: -3.38%; `Cc1ccc(-c2nnc(CN3CCN(C)CC3)o2)cc1`: -0.67%.
Next, `CCOC(=O)c1c(-c2ccccc2)oc2cc(Br)c(O)c(C=O)c12`: 30.2% (active); `Cc1ccc(OCC(=O)Nc2ccc(NC(=O)c3cccs3)cc2)c(C)c1`: -2.94%.
On to `Cc1ccc(C(C(=O)NCC2CCCO2)N(C(=O)c2snc(C(N)=O)c2N)c2ccc(C(C)C)cc2)o1` (configuration not stated), for which the inhibition was 0.79%.
Then `CC(C)Oc1ccc(/C=C(\NC(=O)/C=C/c2ccco2)C(=O)NCCc2nc3ccccc3[nH]2)cc1`, with 2.02%; and `O=C(Nc1nnc(Cc2ccc(Cl)cc2)s1)c1cccnc1`, with -0.09%; and `Cc1ccccc1-c1n[nH]c(=S)n1/N=C/c1ccc(-c2ccccc2Br)o1`, with 0.55%.
As for `COc1ccc(-n2nc(C(=O)Nc3cc(OC)c(OC)c(OC)c3)c3ccccc3c2=O)c(OC)c1`, the inhibition was 6.04%.
Then `COc1ccc(CCNC(=O)COC(=O)c2cnc(Cl)c(Cl)c2)cc1`, with 17.2% (active); and `O=C(Nc1nccs1)c1cc(S(=O)(=O)N2CCOCC2)c(Cl)cc1Cl`, with 10.5%.
On to `O=C(COC(=O)[C@H](Cc1ccccc1)NC(=O)c1cccs1)Nc1cc(F)ccc1F`, for which the inhibition was 13.2% (active).
Then `Cc1ccc(NC(=O)C(C)OC(=O)Cc2c[nH]c3ccccc23)cc1S(=O)(=O)N1CCOCC1` (configuration not stated), with 2.7%; and `Cc1ccc(NS(=O)(=O)c2ccc(C)c(NC(=O)COc3ccc4ccccc4c3)c2)c(C)c1`, with 2.54%; and `O=C(O)CCn1cc(/C=C/C(=O)c2ccc(Cl)cc2)c(-c2cccc(Br)c2)n1`, with -0.6%.
Next, `O=C1/C(=C\c2ccc([N+](=O)[O-])cc2)CS(=O)(=O)C/C1=C/c1ccc([N+](=O)[O-])cc1`: 26.1% (active); `CCOC(=O)CSc1nc(N2CCOCC2)c2c(c1C#N)CC(C(C)C)OC2` (configuration not stated): 3.57%; `COc1ccc2oc(N)c(C=O)c(=O)c2c1`: -1.23%.
On to `CC(NS(=O)(=O)c1ccc(Br)cc1)C(=O)NCC1CCCO1` (configuration not stated), for which the inhibition is 4.96%.
For `COc1ccc2sc(-c3ccc(S(C)(=O)=O)cc3)c(-c3ccc(C(N)=O)cc3)c2c1`, the inhibition was 6.51%.
With `COc1ccc(-c2n[nH]c(C)c2-c2ccccc2OC)c(O)c1`, the inhibition is 4.68%.
Next, `COC(=O)c1sc(-c2ccc(C(C)(C)C)cc2)cc1NC(=O)/C=C/C(=O)O`: 1.28%; `CCCCOC(=O)CNc1nnc(SCC(=O)OCC)[nH]c1=O`: 34.4% (active).
Then `Cc1cccc(OCC(O)Cn2c(N3CCCCC3)nc3c2c(=O)[nH]c(=O)n3C)c1` (configuration not stated), with 2.12%; and `Cc1ccc(Sc2ccc(NC(=O)c3ccc(F)cc3)cc2C#N)cc1`, with 5.25%.
Then `CCOC(=O)C(C)n1cnc2sc(C)c(C)c2c1=O` (configuration not stated), with 4.97%; and `COc1ccc(C(C[N+](=O)[O-])n2nc(C)cc2C)cc1` (configuration not stated), with 16.1% (active); and `Cc1ccc(S(=O)(=O)CCC(=O)OCC(=O)N(C)Cc2ccccc2)cc1`, with 1.96%.
For `COc1ccc(-c2nc3n(c(=O)c2C#N)CCS3)c(OC)c1`, the inhibition was -2.32%.
Then `O=C(COC(=O)c1c2c(nc3ccccc13)CCCC2)c1ccc(Br)s1`, with 4.15%; and `N#C/C=C1\Sc2ccccc2C(=O)N1CC(=O)N1CCN(S(=O)(=O)c2ccccc2)CC1`, with 7.11%; and `Cc1nc2ccccc2c(=O)n1NC(=O)c1ccc(Cl)c([N+](=O)[O-])c1`, with 18.5% (active).
Then `COC(=O)[C@H](Cc1ccccc1)NC(=O)[C@@H]1C[C@H]1[C@@H](NC(=O)OCc1ccccc1)c1ccccc1`, with 12%.
As for `O=C(NCC1CCN(Cc2ccccc2Cl)CC1)Nc1cccc(Cl)c1`, the inhibition was -1.82%.
Then `O=C(NCCc1c[nH]c2ccccc12)c1cccc(Br)c1`, with 2.29%; and `CC1(C)C(c2cccs2)=[N+]([O-])C2(CCCCC2=O)N1O` (configuration not stated), with -3.22%; and `CN(C)C(CNC(=O)CCCOc1ccccc1)c1ccco1` (configuration not stated), with -0.67%.
Next, `COc1ccc(C(C)C)cc1S(=O)(=O)Nc1ncn[nH]1`: 0.13%.
